Assay [1] is described as follows: NFAT Signaling Pathway (AID 444).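 Further: carbachol stimulus at about its EC50 of 1 µM final; on the % scale 0 is the no-effect control and ±100 the full control effect.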 Conditions: Jurkat NFAT-bla M1, carbachol, beta-lactamase ratio, 5 h; at 17.2 µM (top of the series) unless noted. In short, it runs like this:
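Jurkat cells carrying an NFAT-driven β-lactamase reporter and co-transfected muscarinic M1 receptor were treated with compound plus carbachol (1 uM final, an EC50 level) for 5 h at 37 °C. CCF4 loading followed for 1 h at RT; 460/530 nm ratio gave %activity.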

Assay [2] can be described thus: Stat Signaling Pathway (AID 446).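 Further: ME-180 cervical cancer cells given 40 pM IL-6 alongside compound; SIE-controlled beta-lactamase reporter measured as 460/530 nm FRET emission ratio; on the % scale 0 is the no-effect control and ±100 the full control effect.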 The conditions noted are these: ME-180 SIE beta-lactamase reporter, IL-6 stimulated, 5 h; at 17.2 µM (top of the series) unless noted. A digest of the protocol:
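Reporter line: ME-180 cervical carcinoma, SIE-beta-lactamase. Treatment: compound with 40 pM IL-6, 5 hrs, 37 C, in low-serum OPTI-MEM with 10 mM HEPES pH 7.3. Detection: 460/530 nm fluorescence.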

The target in assay [3] is Glucocorticoid receptor (Homo sapiens) (UniProt P04150). In words: GR-GFP Redistribution (AID 450;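 active means compounds whose dose series gives a full or clear partial fitted curve of increased nuclear translocation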; further: potency means the concentration at half of the fitted maximal effect).
For assay [4] the target is unchanged. Nature of the assay: GR-EFC Redistribution (AID 451; calls by dose curve; further: potency means the concentration at half of the fitted maximal effect). Conditions: CHO-K1 GR-EFC translocation, beta-gal luminescence, 2 h. In short, it runs like this:
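CHO-K1 cells stably expressing nuclear-localized β-gal enzyme acceptor and GR fused C-terminally to the enzyme donor fragment; ligand-driven nuclear translocation restores β-gal by complementation. Compounds titrated up to 46 uM final, 2 h at 37 °C; luminescence read.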

Assay [5] addresses Mitogen-activated protein kinase 10 (Mus musculus) (UniProt Q61831). In words: JNK3 AlphaScreen Assay (AID 530).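 Further: kinase came from lysate of stimulated human HepG2 cells; signal reports phosphorylation of biotinylated GST-cJun 1-79 at Ser73 with 10 µM ATP; on the % scale 0 is the no-effect control and ±100 the full control effect.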 A digest of the protocol:
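Inhibitors reduce antibody binding to phosphorylated biotin-cJun, lowering AlphaScreen luminescence. Lysates from HepG2 cells pre-activated by IL-1beta plus TNF-alpha supplied JNK3; compounds were titrated.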
In general terms: Bead proximity is the source of the signal in Alpha formats.

Assay [6] concerns the target 3',5'-cyclic-AMP phosphodiesterase 4B (Homo sapiens) (UniProt Q07343). In words: qHTS Assay for Inhibitors of PDE-IV (AID 607; active means well fitted activation curve with a large enough effect in the main read-out, with a control signal flat, not every such curve was filed as active; further: % of control where 0% means no effect). In short, it runs like this:
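Cell-based read-out of cAMP via a modified cyclic nucleotide-gated channel and membrane potential dye (535/590 nm) in HEK293 cells expressing PDE4 endogenously. Compounds tested up to 22.9 uM final; 100 uM RO 20-1724 reference.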
On the technique in general: In qHTS, concentration-response curves come from the screen itself.

The target in assay [7] is Guanine nucleotide-binding protein G(i) subunit alpha-1 (Homo sapiens) (UniProt P63096). Nature of the assay: qHTS Assay for Inhibitors of RGS12 GoLoco Motif Activity (Green Fluorophore) (AID 879; active means well fitted curve in the direction sought with a large enough effect; an effect the other way counts as inactive or inconclusive;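 further: 0% = labeled peptide with Gαi1 and full inhibition = labeled peptide alone without protein; negative values mean loss of peptide binding seen as reduced polarization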). In short, it runs like this: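 Fluorescence polarization assay: 50 nM Gαi1 with 10 nM FITC-labeled RGS12 GoLoco peptide in 10 mM Tris pH 7.5, 150 mM NaCl, 0.1 mM GDP, 0.05% NP40, 10 min at room temperature with compound.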

The nature of assay [8]: qHTS Assay for Identification of Small Molecule Antagonists for Thrombopoietin (TPO) Signaling Pathway (AID 918; active means well fitted curve in the direction sought with a large enough effect; an effect the other way counts as inactive or inconclusive; further: potency means the concentration at half of the fitted maximal effect; nearly all actives have a fitted effect of over 60% in size). The conditions noted are these: TPO-dependent cell signaling reporter, antagonist mode. A digest of the protocol:
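Ba/F3 (murine, hTPO-R, GPIIb-luc reporter); overnight IL-3 withdrawal; cpd + TPO 26 pM final (EC50); 24 h 37 C/5% CO2; Steadylite luminescence after 10 min RT.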

Assay [9] addresses Pyruvate kinase (Leishmania mexicana) (UniProt Q27686). In words: qHTS Validation Assay for Inhibitors of Leishmania Mexicana Pyruvate Kinase (AID 945; active means well fitted curve in the direction sought with a large enough effect; an effect the other way counts as inactive or inconclusive;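 further: 0% = DMSO only neutral control wells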). In short, it runs like this:
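LmPYK E451W 0.2 nM; 0.5 mM PEP, 0.1 mM ADP, 7 mM MgCl2, 50 mM KCl, imidazole pH 7.2, 0.01% Tween 20, 0.05% BSA; 1 h RT; PKLight luminescence; DMSO-normalized.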

Assay [10] addresses Pyruvate kinase PKM (Homo sapiens) (UniProt P14618). In words: qHTS Assay for Activators of Human Muscle Pyruvate Kinase (AID 954; active means well fitted curve in the direction sought with a large enough effect, not every such curve was filed as active;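 further: 0% = uninhibited enzyme and -100% = no enzyme or full thiadiazolimine inhibition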). In short, it runs like this:
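Human PKM2 activity is measured as ATP generation, detected by luciferase-coupled luminescence. The enzyme (0.1 nM) acts on 0.5 mM PEP and 0.1 mM ADP for 1 h at ambient temperature; data are normalized to uninhibited and full-inhibition wells.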

Assay [11] deals with Alpha-galactosidase A (Homo sapiens) (UniProt P06280). In words: Counterscreen for Glucocerebrosidase Inhibitors: qHTS Assay for Human alpha-Galactosidase at pH 4.5 (AID 992; active means well fitted curve in the direction sought with a large enough effect; an effect the other way counts as inactive or inconclusive; further: 0% is about no effect). In short, it runs like this: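 Quantitative HTS: compounds tested from 0.7 nM up to 77 uM against 2 nM enzyme with 80 uM 4-MU alpha-D-galactopyranoside. The 20 min room-temperature reaction is stopped with 1M NaOH/1M glycine, pH 10.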

In assay [12] the target is alpha-glucosidase (Oryza sativa, rice) (UniProt Q653V4). Nature of the assay: Counterscreen for Glucocerebrosidase Inhibitors: qHTS Assay for Rice alpha-Glucosidase at pH 5.0 (AID 997; active means well fitted curve in the direction sought with a large enough effect; an effect the other way counts as inactive or inconclusive;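 further: 0% = full activity with enzyme and -100% = basal without enzyme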). In short, it runs like this:
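Rice alpha-glucosidase (4 nM final) with 400 uM 4-methylumbelliferyl-alpha-D-glucopyranoside in citrate buffer pH 5.0, 20 min at room temperature, stopped at pH 10; fluorescence 365/440 nm, compounds 0.7 nM–77 uM, AC50 from Hill fits.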
(In general: Counterscreens check selectivity or assay interference.)

Assay [13] can be described thus: qHTS Assay for Identification of Small Molecule Agonists for Hypoxia Response Element Signaling Pathway (AID 914; active means well fitted activation curve with a large enough effect in the signal ratio, with a control signal flat, not every such curve was filed as active; the % refers to the signal ratio; further: potency means the concentration at half of the fitted maximal effect). Conditions: ME-180 (cervical carcinoma) HRE-bla reporter, beta-lactamase ratio, CoCl2, 17 h; activation: hits give high values. In short, it runs like this:
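ME-180 cells carrying an HRE-driven beta-lactamase reporter were treated with compounds in a titration series plus an EC50 level of CoCl2 for 17 h at 37 degrees Celsius; CCF4 readout as the 460nm/530nm ratio gave AC50 values.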

Values without a mark were called inactive. Records with an inconclusive call do not appear. Calls of active or inactive are those of the source. Unless noted, the call rests on the fitted dose curve; in most records, active means well fitted curve in either direction with a large enough effect (not every such curve was filed as active); inconclusive means small, poorly fitted or top-dose-only effect, or another doubt; inactive means flat fitted curve, though single readings scatter.

Glucocorticoid receptor (Homo sapiens), sequence (P04150 whole entry, looked up): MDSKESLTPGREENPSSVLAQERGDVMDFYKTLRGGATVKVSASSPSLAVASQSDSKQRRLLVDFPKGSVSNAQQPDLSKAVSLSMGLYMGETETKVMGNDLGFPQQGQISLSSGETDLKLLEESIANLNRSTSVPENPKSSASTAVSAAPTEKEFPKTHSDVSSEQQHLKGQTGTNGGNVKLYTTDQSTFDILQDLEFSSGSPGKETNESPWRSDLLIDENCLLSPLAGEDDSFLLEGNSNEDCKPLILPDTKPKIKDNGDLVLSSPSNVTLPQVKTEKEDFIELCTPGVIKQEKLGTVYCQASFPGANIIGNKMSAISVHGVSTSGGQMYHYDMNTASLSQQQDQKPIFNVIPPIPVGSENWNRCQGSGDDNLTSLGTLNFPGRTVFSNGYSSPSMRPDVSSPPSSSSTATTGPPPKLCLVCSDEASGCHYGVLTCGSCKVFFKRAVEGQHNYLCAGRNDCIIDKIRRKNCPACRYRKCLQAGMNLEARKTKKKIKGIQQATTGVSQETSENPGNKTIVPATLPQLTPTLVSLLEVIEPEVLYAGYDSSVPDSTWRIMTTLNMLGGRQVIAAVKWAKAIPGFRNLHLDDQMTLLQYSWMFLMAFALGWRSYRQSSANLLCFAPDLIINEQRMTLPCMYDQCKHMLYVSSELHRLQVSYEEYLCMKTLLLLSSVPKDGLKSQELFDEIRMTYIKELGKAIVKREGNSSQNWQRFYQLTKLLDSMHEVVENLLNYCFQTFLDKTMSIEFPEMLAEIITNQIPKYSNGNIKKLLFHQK
Alpha-galactosidase A (Homo sapiens), sequence (P06280 whole entry, looked up): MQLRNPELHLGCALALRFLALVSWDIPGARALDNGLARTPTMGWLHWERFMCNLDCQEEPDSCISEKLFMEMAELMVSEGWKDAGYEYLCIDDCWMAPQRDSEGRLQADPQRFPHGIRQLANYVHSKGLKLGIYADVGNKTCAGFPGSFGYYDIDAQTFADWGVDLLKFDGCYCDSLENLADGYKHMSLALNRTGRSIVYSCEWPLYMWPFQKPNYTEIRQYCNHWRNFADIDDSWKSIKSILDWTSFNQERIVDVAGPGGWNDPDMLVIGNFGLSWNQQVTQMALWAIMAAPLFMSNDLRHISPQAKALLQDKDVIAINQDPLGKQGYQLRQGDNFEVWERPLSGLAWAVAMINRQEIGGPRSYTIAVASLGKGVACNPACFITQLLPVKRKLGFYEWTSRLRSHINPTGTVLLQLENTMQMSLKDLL
Pyruvate kinase (Leishmania mexicana), sequence (Q27686 2-499 E452W): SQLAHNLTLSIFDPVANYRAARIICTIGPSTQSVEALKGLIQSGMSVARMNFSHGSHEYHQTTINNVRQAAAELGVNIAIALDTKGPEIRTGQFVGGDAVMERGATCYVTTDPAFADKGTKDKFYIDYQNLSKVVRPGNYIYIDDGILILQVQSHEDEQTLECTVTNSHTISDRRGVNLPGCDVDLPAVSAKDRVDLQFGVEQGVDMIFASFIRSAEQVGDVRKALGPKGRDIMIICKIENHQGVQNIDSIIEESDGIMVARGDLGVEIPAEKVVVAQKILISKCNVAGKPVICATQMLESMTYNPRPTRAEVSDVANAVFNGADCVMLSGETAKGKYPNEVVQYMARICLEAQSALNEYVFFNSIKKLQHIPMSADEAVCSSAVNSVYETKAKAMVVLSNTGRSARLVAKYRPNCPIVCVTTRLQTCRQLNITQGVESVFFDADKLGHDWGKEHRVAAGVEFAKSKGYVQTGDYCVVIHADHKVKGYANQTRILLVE
Pyruvate kinase PKM (Homo sapiens), sequence (P14618 whole entry, looked up): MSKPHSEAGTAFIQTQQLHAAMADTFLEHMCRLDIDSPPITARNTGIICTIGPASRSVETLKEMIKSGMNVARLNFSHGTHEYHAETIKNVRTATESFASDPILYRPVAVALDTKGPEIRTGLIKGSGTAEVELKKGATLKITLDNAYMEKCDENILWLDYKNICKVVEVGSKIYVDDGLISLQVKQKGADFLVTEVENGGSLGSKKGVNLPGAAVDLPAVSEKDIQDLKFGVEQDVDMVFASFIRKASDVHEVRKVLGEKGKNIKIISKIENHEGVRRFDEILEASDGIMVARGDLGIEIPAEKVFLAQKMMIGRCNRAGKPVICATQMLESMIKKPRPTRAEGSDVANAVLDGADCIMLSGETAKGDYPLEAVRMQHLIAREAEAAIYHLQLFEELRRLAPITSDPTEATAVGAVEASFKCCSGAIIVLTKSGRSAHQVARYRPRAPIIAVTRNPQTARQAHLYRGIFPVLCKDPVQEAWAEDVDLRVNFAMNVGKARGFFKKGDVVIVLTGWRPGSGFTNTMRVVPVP
Guanine nucleotide-binding protein G(i) subunit alpha-1 (Homo sapiens), sequence (P63096 whole entry, looked up): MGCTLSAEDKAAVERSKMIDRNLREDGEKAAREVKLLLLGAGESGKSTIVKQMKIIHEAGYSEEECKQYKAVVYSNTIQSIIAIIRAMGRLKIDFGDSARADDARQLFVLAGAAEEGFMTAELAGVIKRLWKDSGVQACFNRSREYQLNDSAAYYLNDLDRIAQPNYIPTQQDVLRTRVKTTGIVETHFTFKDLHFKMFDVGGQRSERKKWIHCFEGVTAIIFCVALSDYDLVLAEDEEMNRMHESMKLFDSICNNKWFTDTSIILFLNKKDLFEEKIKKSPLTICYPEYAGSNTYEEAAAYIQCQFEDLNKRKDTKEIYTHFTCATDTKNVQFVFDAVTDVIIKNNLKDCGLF
3',5'-cyclic-AMP phosphodiesterase 4B (Homo sapiens), sequence (Q07343 whole entry, looked up): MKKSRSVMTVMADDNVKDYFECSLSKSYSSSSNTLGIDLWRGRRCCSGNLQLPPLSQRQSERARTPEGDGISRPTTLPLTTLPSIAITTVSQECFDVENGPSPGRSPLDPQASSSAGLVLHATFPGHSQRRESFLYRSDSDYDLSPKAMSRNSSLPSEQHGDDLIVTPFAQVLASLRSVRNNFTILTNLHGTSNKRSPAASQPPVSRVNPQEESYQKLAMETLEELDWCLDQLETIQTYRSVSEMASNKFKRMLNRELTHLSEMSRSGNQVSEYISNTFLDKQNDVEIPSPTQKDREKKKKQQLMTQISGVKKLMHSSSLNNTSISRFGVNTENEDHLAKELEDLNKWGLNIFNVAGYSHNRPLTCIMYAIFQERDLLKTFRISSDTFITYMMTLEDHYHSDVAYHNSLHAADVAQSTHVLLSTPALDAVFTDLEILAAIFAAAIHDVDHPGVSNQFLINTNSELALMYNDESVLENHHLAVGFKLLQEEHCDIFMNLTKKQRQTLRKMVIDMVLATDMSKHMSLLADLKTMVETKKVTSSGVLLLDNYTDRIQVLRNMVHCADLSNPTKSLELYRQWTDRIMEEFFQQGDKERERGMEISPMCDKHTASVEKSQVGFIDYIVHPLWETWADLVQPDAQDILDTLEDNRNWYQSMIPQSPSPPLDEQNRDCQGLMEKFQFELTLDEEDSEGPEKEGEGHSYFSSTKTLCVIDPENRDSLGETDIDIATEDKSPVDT

With `CCCCn1c(C)cc2cc(O)ccc21`, the activity change, negative = inhibition in assay [1] was -5.83%. Also, in assay [2], the activity, negative = inhibition is -8.99%. Besides, in assay [3], the Potency is above 20.6 µM.

On to `CCOc1ccc(CC2CC(=O)NC2=O)cc1` (configuration not stated), for which the activity change, negative = inhibition in assay [1] was -5.51%. Also, in assay [2], the activity, negative = inhibition was -1.04%. In assay [3], the Potency is above 20.6 µM.

Take `Cc1cc(C)n(S(=O)(=O)Cc2ccccc2)n1`: the activity change, negative = inhibition in assay [1] is -1.74%. Further, in assay [2], the activity, negative = inhibition was 14.5%. For the same compound, the Potency in assay [3] is above 20.6 µM.

Consider `COC(=O)/C(=C1/Oc2cc(C)oc(=O)c2S1)C(F)(F)F`, for which the activity change, negative = inhibition in [1] is -131% (active). For the same compound, in assay [3], the Potency was above 20.6 µM.

As to `CN1CCc2cc(O)c(O)cc2[C@H](c2ccccc2)C1`, the activity change, negative = inhibition in [1] is -1.87% [at 38 µM]. Further, in assay [2], the activity, negative = inhibition is -12.3% [at 38 µM]. Also, the Potency in [3] was above 46 µM; in assay [4], above 46 µM; in [8] it was 10 µM (active). Moreover, the Potency result in assay [5], in assay [6] and in [9] was “inactive” in each case. Moreover, the compound was called inactive in [7], in assay [10], in assay [11] and in assay [12].

As for `CN1C(=O)NC(NC(=O)c2ccco2)(C(F)(F)F)C1=O` (configuration not stated), the activity change, negative = inhibition in [1] is 4.93%. Also, the activity, negative = inhibition in [2] was 9.87%. Also, the Potency in assay [3] was above 20.6 µM.

As for `CCOC(=O)C1/C(=N\O)CC(C)(O)C(C(=O)OCC)C1c1ccc(OC)c(OC)c1` (configuration not stated), the activity change, negative = inhibition in assay [1] is -0.404%. Also, the activity, negative = inhibition in [2] was 0.164%. For the same compound, the Potency in [13] was 794 nM (active).

Take `CC1CCc2cc(F)cc3c(O)c(C(=O)Nc4cnccn4)c(=O)n1c23` (configuration not stated): the activity change, negative = inhibition in assay [1] was 19.5%. Further, in [2], the activity, negative = inhibition is 11.1%. Besides, in assay [3], the Potency is above 20.6 µM.

As for `Cc1ccc(C(=O)CSC2=C(C#N)C(c3ccco3)C3=C(CCCC3=O)N2)cc1` (configuration not stated), the activity change, negative = inhibition in assay [1] was -8.28%. In addition, the activity, negative = inhibition in assay [2] was -22.5%. For the same compound, the Potency in assay [3] is above 20.6 µM.

Regarding `COC(=O)[C@@H](NC(=O)c1cc(-c2ccccc2)nc2ccccc12)c1ccccc1`, the activity change, negative = inhibition in [1] is -7.43% [at 38 µM]. In assay [2], the activity, negative = inhibition is 1.95% [at 38 µM]. For the same compound, the Potency in assay [3] and in assay [4] was above 46 µM each time. In assay [5], the Potency entry is “inactive”.

With `C=CCN(C)CCCNC(=O)/C=N/O`, in assay [1], the activity change, negative = inhibition is 2.2%. In addition, the activity, negative = inhibition in [2] is 3.74%. In addition, in [3], the Potency is above 20.6 µM.

As to `CC1(C)CC(=O)C2=C(C1)N(Cc1ccco1)C(=O)C2(NC(=O)c1cccnc1)C(F)(F)F` (configuration not stated), the activity change, negative = inhibition in [1] was -3.77%. Moreover, the activity, negative = inhibition in assay [2] is -9.45%. The Potency in assay [3] is above 20.6 µM.

With `CCCc1[nH]nc2c1C(c1cccc(OC)c1)C(C#N)=C(N)O2` (configuration not stated), the activity change, negative = inhibition in assay [1] was 1.34%. For the same compound, in assay [2], the activity, negative = inhibition was -24.8%. Further, in assay [3], the Potency is above 20.6 µM.

`COc1cccc(OC)c1OCC(C)CNCC1CCCO1` (configuration not stated): in assay [1], the activity change, negative = inhibition is -18.8%. Also, the activity, negative = inhibition in assay [2] was 10.2%. For the same compound, the Potency in assay [3] was above 20.6 µM.

These data come from PubChem BioAssay (NCATS).
